# According to the supplement of paper PMC5407854, “Inhibitor of ppGalNAc-T3-mediated O-glycosylation blocks cancer cell invasiveness and lowers FGF23 levels” (eLife, 2017):
# Over roughly 1,700 compounds, “T2 sensor activation Q score (MG/GFP ratio z-score vs DMSO controls)” has its median near 0.3; the highest 2% begin near 1.9. For the sample, the highest values were picked, then their nearest neighbours and some compounds at random.
# Tested on: ppGalNAc-T2 sensor
# Assay: T2 sensor activation Q score (MG/GFP ratio z-score vs DMSO controls) (SD units); higher = more sensor activation (inhibition of ppGalNAc-T2 glycosylation)
# Details: HEK293 sensor cells; 10 µM; 6 h
# Protocol: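 Cells were treated with compound at 10 uM for 6 h, then MG/GFP ratio was read by flow cytometry (10,000 cells per well, duplicate wells). Q = (R - R_neg)/SD_neg relative to DMSO vehicle controls; the signal rises when the glycosyltransferase is inhibited.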
row,Compound,T2 sensor activation Q score
1,CC(C)CCCCCCCCCCCCC(=O)NCC(=O)NC1C(C)OC(Nc2ncnc3nc[nH]c23)C(O)C1O (stereo not given),8.6
2,O=S1(=O)CCN(Cc2ccccn2)CC1,0.85
3,C#CC1(N2CCCCC2)CCCCC1,0.8
4,Cc1cc(=O)n2[nH]c(-c3ccc(C(C)(C)C)cc3)cc2n1,0.15
5,CC(=O)Nc1ccc(OC(=O)Oc2ccc(NC(C)=O)cc2)cc1,1.2
6,CC[C@]1(O)C[C@H]2CN(CCc3c([nH]c4ccccc34)[C@@](C(=O)OC)(c3cc4c(cc3OC)N(C=O)[C@H]3[C@@](O)(C(=O)OC)[C@H](OC(C)=O)[C@]5(CC)C=CCN6CC[C@]43[C@@H]65)C2)C1,1.4
7,CC(=NNC(N)=O)c1ccc(Cl)c(-n2cccc2)c1,0.6
8,Cc1cc(=O)oc2cc(OS(C)(=O)=O)ccc12,1.2
9,COc1ccc2c(c1)CCCN2C(N)=Nc1ccc(Cl)cc1,1.25
10,Nc1cc(N)nc(CS)n1,1.45
11,CCOP(=O)(OCC)/C(C#N)=C/c1c[nH]c2ccccc12,-0.2
12,CCOC(=O)C(C)c1c(C(=O)c2ccc(C)nc2)c2ccccc2n1C (stereo not given),0.9
13,O=S1(=O)CCC(N(N=Cc2ccco2)c2ccccc2)C1 (stereo not given),-0.2
14,CCOC(=O)/C=C/c1nc(C(=O)OCC)c(C)c(=O)[nH]1,-0.1
15,Oc1ccc(Cc2ccc(Cl)cc2)c(O)c1,1.3
16,O=[N+]([O-])c1cc(-c2cccnc2)n[nH]1,-0.35
17,CC(C)=NNc1ncnc2nc[nH]c12,1.25
18,Cc1nc(N)nc(Nc2ccc(C#N)cc2)c1Br,2.35
19,N#CC(c1ccccc1)C(C/C(=N\O)c1ccccc1)c1ccccc1 (stereo not given),-0.8
20,Cc1ccc(S(=O)(=O)NC(=O)Nc2nccs2)cc1,-1.2
21,NNC(=O)Cc1cc(=O)[nH][nH]1,-0.7
22,O=c1[nH]c(=S)c2ncn(-c3ccccc3)c2[nH]1,-1.3
23,c1ccc(-c2nnc3oc(-c4cccs4)nn23)cc1,-1.05
24,COc1cnc(SC)nc1Nc1ccc(C#N)cc1,1.65
25,NC(=O)c1nnsc1-c1ccc(-c2snnc2C(N)=O)cc1,1.7

row,Compound,T2 sensor activation Q score
1,Nc1ccc(C(=O)Nc2cccc(N)c2)cc1,-0.5
2,CC1=CN2C(c3cccc([N+](=O)[O-])c3)=NON(c3ccc(C)cn3)C2C=C1 (stereo not given),0.85
3,c1ccc(-c2nc(-c3ccccn3)nc(-c3ccccn3)n2)nc1,-0.55
4,CCC1(CC)C(=O)NC(=S)N=C1N,1.7
5,CCOP(=O)(OCC)/C(C#N)=C/c1ccc(-c2ccc(F)cc2F)o1,-0.9
6,O=[N+]([O-])c1c(N2CCN(CCO)CC2)nc2ccccn12,0.7
7,O=c1nc(Oc2ccccc2)nc2ncccn12,1.9
8,CN1CCC=C(C(=O)N2c3ccccc3Sc3ccc(Cl)cc32)C1,0.25
9,Cn1ncc2c(Sc3ccc(Cl)cc3)ncnc21,1.3
10,CC(C)(C)CC(C)(C)N1CNC(=S)NC1,0.45
11,CCCCOc1ccc(Nc2cc(Cl)ccc2C(=O)O)cn1,1.2
12,CCc1nc(N)nc(N)c1-c1ccc(N(C)Cc2ccccc2)c([N+](=O)[O-])c1,-1.25
13,Cc1cnc2c(N)cc(C)c(C)c2c1,1.15
14,O=C1C=CC(=O)N1c1ccc(I)cc1Cl,-0.45
15,NC(N)=N/N=C\c1c(Cl)cccc1Cl,0.25
16,c1ccc(-c2nc3ccccc3s2)nc1,0.6
17,Nc1nc(N)c2c(ccc3nccc32)[nH]1,1.3
18,c1ccc2[nH]c(-c3ccncc3)nc2c1,-1.1
19,CC1CC(C)(C)C2=NCCN21 (stereo not given),1.3
20,NC(=O)c1ccccc1NC(=O)COc1ccc(Cl)cc1,-0.45
21,O=C(Nc1ccc(Nc2ccccc2)cc1)Nc1ccccc1Cl,-1.35
22,CCOC(=O)c1csc(-c2ccc(COC(=O)c3ccccc3)o2)n1,-1
23,CCOP(=O)(OCC)/C(C#N)=C/c1ccc([N+](=O)[O-])cc1,2.3
24,O=C(/C=C/c1cccnc1)/C=C/c1cccnc1,1.6
25,COc1cc(-c2ccc(Nc3ccccc3C(=O)O)c(OC)c2)ccc1Nc1ccccc1C(=O)O,-0.5

row,Compound,T2 sensor activation Q score
1,CC1(C)c2ccccc2-c2nc3ccccc3cc2C1O (stereo not given),-0.95
2,Nc1cc(Nc2ccc(Br)cc2)nc(N)n1,0.6
3,O=C1Cc2cccc(=O)c(O)c2C(=O)O1,0.1
4,COC(=O)c1cc(C)[nH]c2c(C)cc3nc4ccccc4c3c12,0.65
5,Oc1c(N=Nc2nn[nH]n2)ccc2ccccc12,3.6
6,FC(F)(F)c1cccc(OCC2CNC(=S)O2)c1 (stereo not given),0.65
7,O=CN/C=C\c1cc(O)ccc1O,-0.3
8,CC[C@]1(O)C[C@@H]2CN(CCc3c([nH]c4ccccc34)[C@@](C(=O)OC)(c3cc4c(cc3OC)N(C)[C@H]3[C@@](O)(C(=O)OC)[C@H](OC(C)=O)[C@]5(CC)C=CCN6CC[C@]43[C@@H]65)C2)C1,2.05
9,COc1ccc2c(c1)CCN1C2CCN2C(=O)CCC21 (stereo not given),0.9
10,Cc1ccc(C#CC(C)(O)C(C)(C)C)cn1 (stereo not given),-0.05
11,CC(=O)C1C=CC(C)(C(=O)O)C2C=C(C)C(=O)C(C)(O)C12 (stereo not given),0.2
12,CC(=O)Oc1c(C)c(OC(C)=O)c2c(c1C(C)=O)OC1CC(=O)C(C(C)=O)=C(O)C21C (stereo not given),-1.8
13,CC(C)(C)c1ccc(OC(=O)c2ccccc2)cc1,0.95
14,O=c1[nH]cc(Cl)cc1Cl,0.5
15,O=c1cccc2cc(O)c(O)c(O)c2c1O,2.35
16,O=C1C2C3C=CC(CC3)C2S(=O)(=O)C2C3C=CC(CC3)C12 (stereo not given),1.8
17,CN(C)c1ccc(/C=C(\C#N)C(=O)c2ccccc2)cc1,-0.3
18,CC(=O)Nc1ccc(S(=O)(=O)N/N=c2/sc3ccccc3n2C)cc1N,-0.6
19,N#Cc1c(N)nc(N)nc1Nc1ccc(Br)cc1,1.15
20,O=C(Nc1ccc(C2=NCCCN2)cc1)Nc1ccc(C2=NCCCN2)cc1,-0.6
21,C=C1SC(=Nc2c(C)cccc2Cl)N(C(=O)c2sc3ccccc3c2Cl)C12CCCCC2,1.1
22,Cc1cn(C2CC(O)C(CO)O2)c(=O)n(Cc2ccccc2)c1=O (stereo not given),0.85
23,Oc1ccc2ccccc2c1N=Nc1ccc(F)cc1,0.05
24,Cc1nccnc1Sc1ccccc1,-0.2
25,Cc1csc(NC(=O)c2ccc(C(=O)Nc3nc(C)cs3)cc2)n1,0.5

row,Compound,T2 sensor activation Q score
1,Oc1ccc(Cc2ccccc2Cl)c(O)c1,1.95
2,Cc1c(COC(=O)NC(C)C)c(COC(=O)NC(C)C)c2n1CS(=O)(=O)C2,-0.4
3,CN(C)c1ccc2c(c1)Sc1cc(N(C)C)ccc1N2C(=O)c1ccccc1,2.55
4,OCc1nnn(-c2ccccc2)c1CO,0.8
5,Cc1cc(/C=C2\SC(=S)NC2=O)cc(C)c1O,0.35
6,NC(=O)C1=C(N)c2ccccc2C1c1ccccc1 (stereo not given),1.4
7,CSc1nc(N)c(C(=O)Nc2ccc([N+](=O)[O-])cc2)s1,0.05
8,NC(=O)c1nc2c([nH]c1=O)CCCC2,-0.85
9,Nc1ccccc1C(=O)Nc1ccc(Cl)cc1Cl,0.45
10,O=c1ccc(Cl)n[nH]1,1.45
11,Nc1nc(SCc2ccccn2)c2ncn(C3OC(CO)C(O)C3O)c2n1 (stereo not given),-0.15
12,COC(=O)c1ccc(Cn2cnc3c(Cl)ncnc32)cc1,1.6
13,CC(=O)OCC1OC(COC(C)=O)(c2ccc(C)cc2)C(OC(C)=O)C1OC(C)=O (stereo not given),0.15
14,Cc1cc2nc(-c3ccccn3)c(-c3ccccn3)nc2cc1C,2.4
15,CSc1ncc2[nH]c(C(O)c3ccccc3)nc2n1 (stereo not given),-0.45
16,CCCCCC(=O)N1CCCCC1,-1.85
17,COCC(=O)Oc1cc(-c2ccc(C)cc2C)c(OC(=O)COC)c(-c2ccc(C)cc2C)c1,0.9
18,CCOC(=O)CCCN(c1[nH]c(C)c(C)c1C#N)S(=O)(=O)c1ccc(C)cc1,1.05
19,O=C(Oc1ccccc1)N(c1ccccc1)c1ccccc1,0.35
20,c1ccc2c(c1)nnn2-c1ccncc1,-0.1
21,Cc1cccc(C(O)C(O)c2cccc(C)n2)n1 (stereo not given),0.55
22,NC(=S)N/N=C\c1cc(-c2cccc(N)c2)ccn1,0
23,CCCCCOc1ccc(N2C(=O)C(C)CNC2=S)cc1 (stereo not given),0.7
24,Cc1cc(N)c2cc(NC(=O)C=Cc3ccccc3Cl)ccc2n1,1.5
25,COc1ccc(Nc2cc(Cl)ccc2C(=O)O)cn1,2.25

row,Compound,T2 sensor activation Q score
1,CCC1=C[C@@H]2CN(C1)Cc1c([nH]c3ccccc13)[C@@](C(=O)OC)(c1cc3c(cc1OC)N(C)[C@H]1[C@@](O)(C(=O)OC)[C@H](OC(C)=O)[C@]4(CC)C=CCN5CC[C@]31[C@@H]54)C2,1.1
2,CCOC(=O)C(=O)C1C(=O)Nc2ccccc21 (stereo not given),1.15
3,Oc1ccc2ccccc2c1N=Nc1nccs1,0.9
4,O=C1CC(c2ccc(O)cc2)Oc2cc(O)cc(O)c21 (stereo not given),0.75
5,c1ccc(NN(Cc2ccncc2)c2ccccc2)cc1,0.95
6,Cc1ccc(Nc2n[nH]c(=S)s2)cc1F,-0.95
7,Cc1cc(N2CCOCC2)nc(N2CCOCC2)n1,0.15
8,C=C(C)C(=O)Oc1ccc(N=Nc2ccc(C)cc2)ccc1=O,1.1
9,CCCCSc1cc(=O)[nH]c(N)n1,1.85
10,Nc1ccc(N=Nc2ccccc2)c2ccccc12,-0.25
11,Cc1cccc2cc3cccc(C)c3nc12,0.3
12,OC[C@@H]1CCC[C@H](n2cnc3c(=S)nc[nH]c32)O1,0.75
13,Cc1c(Cl)cccc1NC(=O)CC1Sc2ccccc2NC1=O (stereo not given),2
14,Oc1ccc(-c2nc3ccccc3s2)c(O)c1,0.2
15,O=C(c1ccccc1)C1N=NCC1c1ccc(Cl)cc1 (stereo not given),0.05
16,CCSc1nc(=S)cc(C)[nH]1,-0.1
17,NC(=O)c1ccccc1OCC(=O)Nc1ccc(Cl)c(Cl)c1,0.1
18,O=C(Nc1cccc(-c2nc3ccccc3[nH]2)c1)c1ccc(C(=O)Nc2cccc(-c3nc4ccccc4[nH]3)c2)cc1,3
19,N#C/C(=C\c1c[nH]c2ccccc12)C(N)=O,0.8
20,Nc1nnc(-c2cccnc2)s1,0.6
21,Cc1ccc(S(=O)(=O)NNC(=O)C23CCC(CC2)C3)cc1,1.95
22,Clc1nnc(NC2CCCCC2)c(Cl)c1Cl,0.15
23,N#CCCCCN1CCCC1,-0.65
24,Clc1ccc2nc3ccccc3cc2c1,1.3
25,COc1ccccc1/C=C(\C#N)C(=O)O,1.4
